Source: PubChem
CYP2C9 inhib = human CYP2C9 inhibition | CYP2C9 Supersomes, luciferin-H conversion, luminescence | AID 777 | 20% of 96,000 active | P11712 | inhibition, % at 5 µM;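 active means blocking of liver enzyme CYP2C9 beyond about 50% at 5 µM, limit read from the data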
CYP2C9 activ = increases human cytochrome P450 2C9 activity; P11712; recombinant CYP2C9, luciferin-H conversion, luminescence; stronger effect = higher value; factor 1 = untreated enzyme, 0 = blocked; activation factor at 5 µM; 1.4% of 96,000 active;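 active means activation factor of 2 or more for CYP2C9 at a 5 µM dose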;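 further: 0 = sulfaphenazole-blocked wells and 1 = vehicle-only wells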
CYP2C19 activ = activators of human cytochrome P450 2C19; activation factor at 5 µM; AID 1025; recombinant CYP2C19, luciferin-H EGE luminescence; stronger effect = higher value; 0 = fully inhibited enzyme, 1 = untreated enzyme; 96,000 tested, under 10 active;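 active means activation factor of at least 2 at 5 µM in the primary screen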;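 further: 0 = wells with 2.5 mM tranylcypromine and 1 = vehicle-only wells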
Target sequence (P33261 whole entry, looked up): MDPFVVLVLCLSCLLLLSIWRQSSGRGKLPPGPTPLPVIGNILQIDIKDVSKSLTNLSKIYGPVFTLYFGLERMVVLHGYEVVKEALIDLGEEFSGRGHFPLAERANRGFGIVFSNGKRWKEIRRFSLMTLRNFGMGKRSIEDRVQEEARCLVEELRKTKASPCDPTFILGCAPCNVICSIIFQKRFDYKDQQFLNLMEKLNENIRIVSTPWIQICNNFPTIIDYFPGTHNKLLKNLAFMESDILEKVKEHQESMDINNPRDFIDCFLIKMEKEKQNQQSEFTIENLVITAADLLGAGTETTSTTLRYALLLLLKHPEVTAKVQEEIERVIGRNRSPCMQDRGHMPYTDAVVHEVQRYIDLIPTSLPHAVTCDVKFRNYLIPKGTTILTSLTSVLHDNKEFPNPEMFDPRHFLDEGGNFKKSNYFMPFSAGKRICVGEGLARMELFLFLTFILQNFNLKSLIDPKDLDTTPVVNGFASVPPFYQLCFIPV
CYP2C19 inhib = human CYP2C19 inhibition. P33261. CYP2C19 Supersomes, luciferin-H EGE luminescence, 30 min. inhibition, % at 5 µM. 21% of 96,000 active. AID 778;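 active means CYP2C19 inhibition above a set limit at 5 µM in the primary screen, cut at about 50% in these data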;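 further: plate controls were negative control wells for no effect and 2.5 mM tranylcypromine positive control for full effect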
EphB4 ephrin blk = antagonists of human EphB4-ephrin-B2 interaction; EphB4 LBD / TNYL-RAW-Alexa532 peptide, fluorescence polarization; inhibition, % at 7 µM; 0.15% of 97,000 active;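 active means inhibition above the screen-wide mean inhibition plus 3 SD, cut at about 15% in these data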;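 further: 0% = DMSO wells and 100% = excess unlabeled TNYL-RAW peptide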
The depositor's hits bear a star; / = no result given; ! = not confirmed by another sample. The list is not random: actives were taken first. Their share in the collection is about 27%.

SMILES	CYP2C9 inhib	CYP2C9 activ	CYP2C19 activ	CYP2C19 inhib	EphB4 ephrin blk
COc1ccc(CCNC(=O)CSc2nnc(CNC(=O)c3ccco3)o2)cc1OC	17.1	0.8	1.1	-6.9	0.4
CCN1CCN(C(c2cccs2)C(C)NC(=O)c2ccco2)CC1 (stereo not drawn)	1.1	1	1	0.9	6.8
O=C(O)CCCCCNC(=O)c1cccc(Br)c1	3.7	1	1.1	-7.4	-7.5
CCOc1ccccc1CNC(=O)C1CCCN(c2nc3ccccc3o2)C1 (stereo not drawn)	9.0	0.9	0.8	24.3	0.2
CCOC(=O)C1CCCN(C(=O)c2ccccc2SCCOC)C1 (stereo not drawn)	67.8*	0.3	0.4	61.3*	3.6
CCCOC(=O)c1ccc(Cl)c(NC(=O)c2ccc(-c3ccccc3)cc2)c1	-12.6	1.1	1.1	-9.0	-6.2
CCc1cc(=O)n2c([nH]c3ccccc32)c1C#N	34.2	0.7	0.9	7.7	8.3
CCNS(=O)(=O)c1ccc(CCC(=O)Nc2cc(Cl)ccc2Oc2ccccc2)cc1	82.0*	0.2	0.4	64.3*	2.5
Cc1[nH]nc(N=CC2=C(O)CC(c3ccco3)CC2=O)c1-c1ccccc1 (stereo not drawn)	60.7*	0.4	0.7	28.4	-2.5
CCc1cc(C)cc(OCCNC(=O)c2ncn[nH]2)c1	-65.5	1.7	0.5	48.9	0.9
CCN(c1ccc(NC(=O)CN2C(=O)NC3(CCOc4ccccc43)C2=O)cc1)C(C)C (stereo not drawn)	59.3*	0.4	0.7	26.9	-0.6
Clc1ccc(CN=C2Nc3ccccc3CS2)cc1	32.6	0.7	0.1	85.7*	2.4
Cc1ccc2nc(NC(=O)CN(C)S(=O)(=O)c3cccc4nsnc34)sc2c1	19.0	0.8	0.8	22.7	1.3
CCCc1[nH]n(-c2nc3ccccc3s2)c(=O)c1C=NCC(C)C	51.4*	0.5	0.7	33.3	1.9
CS(=O)(=O)N(Cc1ccccc1)c1ccc(C(=O)NC2CCCCC2O)cc1 (stereo not drawn)	11.5	0.9	0.5	51.9*	1.8
CCOc1ccc(NC(=O)C23CC4CC(C2)CC(c2ccccc2)(C4)C3)cc1	23.4	0.8	0.6	37.8	0.0
Cc1ccc(-c2cc(C(=O)n3cnc4ccccc43)c3ccccc3n2)cc1C	87.6*	0.1	0.7	33.4	-7.0
Cc1cc(C)c2cc(C#N)c(SCC(=O)NCc3ccco3)nc2c1	71.2*	0.3	0.7	29.0	-0.3
CCS(=O)(=O)N1CCN(c2ccc([N+](=O)[O-])c(NC(C)c3ccccc3)c2)CC1 (stereo not drawn)	65.6*	0.3	0.5	51.2*	-5.5
Cc1ccc(CNC(=O)CCS(=O)(=O)c2cc(Br)cc3c2N(C(=O)C2CC2)CC3)o1	88.6*	0.1	0.5	48.0	/
COc1cccc(NC(=O)c2oc3ccccc3c2NC(=O)c2ccc3c(c2)OCO3)c1	39.3	0.6	0.9	5.1	4.5
CCOc1ccccc1OCCn1ncc2ccc(OC)c(OC)c2c1=O	-23.6	1.2	0.4	57.9*	-0.1
c1cc(-c2noc(CCC3CCCC3)n2)ccn1	96.2*	0	0	98.7*	1.6
CC1CCN(c2nncc3ccccc23)CC1	22.6	0.8	0.8	19.1	2.4
CCOC(=O)C1=C(C)N=C2SC(CC)C(=O)N2C1c1cccc(F)c1 (stereo not drawn)	75.3*	0.2	0.1	90.9*	-3.5
SMILES	CYP2C9 inhib	CYP2C9 activ	CYP2C19 activ	CYP2C19 inhib	EphB4 ephrin blk
Cc1ccc(NC(=O)CCC(=O)NNC(=O)c2cccs2)c(C)c1	-5.7	1.1	1.1	-7.0	7.5
CCOc1cc2c3c(c1)C1(C(=O)N3C(C)(C)C=C2C)C(C#N)=C(N)Oc2cc(O)ccc21 (stereo not drawn)	56.2*	0.4	0.7	34.6	0.6
C/C(Cc1ccccc1)=N\NC(=O)CCCCCC(=O)N/N=C(\C)Cc1ccccc1	10.2	0.9	0.4	57.0*	-7.1
Cc1cc(NCCCN2CCOCC2)n2ncc(-c3ccc(Cl)cc3)c2n1	20.3	0.8	1	0.4	2.2
COc1ccc(OC)c(S(=O)(=O)NCc2ccccc2)c1	-16.4	1.2	0	95.9*	-7.7
COc1ccc2nc(C)cc(SCC(=O)O)c2c1	38.4	0.6	0.5	50.3*!	7.0
O=C(NCc1ccccc1)c1ccc(/C=N/O)nc1	-14.6	1.1	0.4	63.4*	/
O=C(O)C1C2C=CC(O2)C1C(=O)NCc1ccc(Cl)cc1 (stereo not drawn)	0.4	1	1	3.2	1.8
Cc1ccccc1C(=O)Nc1cccc(NC(=O)c2ccc(-c3ccc(Br)cc3)o2)c1	55.5*	0.4	0.8	17.5	-0.3
O=C1N(c2ccccc2)C2CS(=O)(=O)CC2N1c1ccc(Br)cc1 (stereo not drawn)	22.7	0.8	0.8	15.1	2.8
Cc1onc(-c2c(F)cccc2Cl)c1C(=O)NCC1COc2ccccc2O1 (stereo not drawn)	58.7*	0.4	0.3	70.3*	6.0
